Experimental data: PubChem BioAssay AID926 (National Center for Advancing Translational Sciences (NCATS), 2007)
Values joined by “and” are separate entries in the source; they are usually repeats but may differ in a detail not shown here. Identical values can stand only once. Hit rate of the full screen: of about 73,000 compounds, about 350 (0.48%) were called active. Roughly 17% stayed inconclusive and do not appear here. Calls come from the whole dose curve; as a rule, active = well fitted activation curve with a large enough effect in the main read-out, with a control signal flat (not every such curve was filed as active); inconclusive = small, poorly fitted or top-dose-only effect, or a change in a side signal; inactive = no such curve, though single readings can be large or run the other way; reference of the percent scale not stated here. Many of the other results were omitted from the sample, so actives are more common in it than they were.

Tests used:
[1] = qHTS Assay for Agonists of the Thyroid Stimulating Hormone Receptor; conditions: HEK293-CNG-TSHR cells, membrane potential dye, cAMP; measured here: parental cells max response
Procedure, shortened: (§1)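 HEK 293 cells stably expressing TSHR and a cAMP-gated CNG channel; parental CNG-only cells as counterscreen. Cells preloaded 60 min with membrane potential dye plus 100 uM RO 20-1724, then compound 30 min; fluorescence read at 590 nm.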

[2] = target: Thyrotropin receptor (Homo sapiens) (UniProt P16473); assay: as above; conditions: HEK293-CNG-TSHR cells (CNG channel as cAMP sensor), membrane potential dye, cAMP; series mostly up to 57.1 µM
Thyrotropin receptor (Homo sapiens), sequence (P16473 whole entry, looked up): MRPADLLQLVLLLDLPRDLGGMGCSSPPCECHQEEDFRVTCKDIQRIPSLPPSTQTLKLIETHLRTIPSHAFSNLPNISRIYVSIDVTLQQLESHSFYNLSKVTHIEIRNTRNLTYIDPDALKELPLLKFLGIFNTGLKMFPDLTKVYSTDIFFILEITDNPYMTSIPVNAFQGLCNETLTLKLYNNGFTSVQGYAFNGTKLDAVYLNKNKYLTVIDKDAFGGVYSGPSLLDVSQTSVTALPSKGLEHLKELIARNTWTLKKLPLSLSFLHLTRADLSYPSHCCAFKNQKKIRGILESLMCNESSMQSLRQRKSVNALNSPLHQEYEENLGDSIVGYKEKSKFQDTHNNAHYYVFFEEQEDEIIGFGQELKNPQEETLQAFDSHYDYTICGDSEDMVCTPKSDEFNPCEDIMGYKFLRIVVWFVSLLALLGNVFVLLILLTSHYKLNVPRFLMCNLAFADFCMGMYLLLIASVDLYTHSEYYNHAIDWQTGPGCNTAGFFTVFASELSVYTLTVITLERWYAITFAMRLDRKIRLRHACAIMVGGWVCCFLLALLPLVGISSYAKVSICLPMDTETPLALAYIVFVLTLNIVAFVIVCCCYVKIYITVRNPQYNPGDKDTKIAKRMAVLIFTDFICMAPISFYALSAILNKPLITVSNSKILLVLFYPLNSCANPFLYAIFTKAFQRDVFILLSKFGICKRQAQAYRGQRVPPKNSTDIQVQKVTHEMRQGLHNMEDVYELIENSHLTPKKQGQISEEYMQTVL
Procedure, shortened: as §1
Potency is the fitted concentration of half-maximal effect.

| SMILES | activation [1] | Potency [2] | activation [2] |
| --- | --- | --- | --- |
| Cc1cccc(C(=O)O)c1 | 12.6% | inactive | – |
| CO[C@@H]1COC(=O)[C@H](Cc2ccccc2)NC(=O)C/C=C\[C@@H](C)[C@H](OC)COC(=O)[C@@H](C)NC(=O)C/C=C\[C@H]1C | 8.45% and -4.16% | – | -6.09% [at 11.4 µM] (inactive) and -4.32% [at 11.4 µM] (inactive) |
| COc1ccc(S(=O)(=O)Nc2ccc(S(=O)(=O)N3CCCCC3)cc2)cc1OC | -4.42% | inactive | – |
| Cc1ccc(S(=O)(=O)N2CCCC2C(=O)NCc2ccco2)cc1 (stereo not given) | -0.0422% | 12.6 µM (active) | – |
| CC(c1ccccc1)n1c(NCCCn2ccnc2)nc2c1c(=O)[nH]c(=O)n2C (stereo not given) | 2.43% | inactive | – |
| CC(Cc1ccccc1)C(=O)N(C)Cc1ccccc1 (stereo not given) | 16.5% | inactive | – |
| COc1ccc(OC)c(NC(=O)CC(Cc2ccccc2OC)C(=O)O)c1 (stereo not given) | 9.66% | inactive | – |
| CCc1cc(=O)oc2cc(OCC(=O)N3CCCc4ccccc43)ccc12 | -4.75% | 25.1 µM (active) | – |
| CCn1cc(NC(=O)Nc2ccc(OC)c(OC)c2)c(C(N)=O)n1 | 0.163% | inactive | – |
| COc1ccccc1CN1CC2(CCN(S(=O)(=O)c3ccccc3)CC2)C1 | 7.71% | inactive | – |
| C=C(C)COc1ccc(-c2n[nH]c(C)c2-c2ccccc2)c(O)c1 | 17.3% | inactive | – |
| CCOC(=O)c1cnc(-n2nc(C)cc2C)nc1-n1nc(C)cc1C | 1.88% | 3.16 µM (active) | – |
| CCNCCCNCCCNCCCNCC | -2.31% | inactive | – |
| COc1ccc2oc(=O)c(C(=O)N3CCCc4ccccc43)cc2c1 | -9.12% | inactive | – |
| C#CCC(C(=O)OC)(C(=O)OC)C(C[N+](=O)[O-])c1ccccc1 (stereo not given) | -0.955% | – | 7.7% [at 11.4 µM] (inactive) |
| COC(=O)C1(Cc2ccccc2)C=C2C(=C(C)C(=O)C2C)CN1 (stereo not given) | 7.11% | inactive | – |
| O=C1OCCC=C1[C@@H](O)CCc1ccccc1 | -4.2% | – | 5.01% [at 11.4 µM] (inactive) |
| Cc1occc1C(=O)N1CCCc2ccccc21 | 23.6% | inactive | – |
| COc1cccc(N2CCN(C3CC(=O)N(c4ccc(Cl)cc4)C3=O)CC2)c1 (stereo not given) | -14.4% | – | -19.1% [at 11.4 µM] (inactive) |
| Cc1ccc(CCn2c3c(c4ccccc42)CN(C)CC3)cn1 | 19.4% | inactive | – |
| CSc1ccc(Cl)c(C(=O)OCC(=O)N2CC(C)OC(C)C2)c1 (stereo not given) | 6.62% | inactive | – |
| Cn1cccc1C(=O)N1CCC[C@@]2(CCN(Cc3nccs3)C2)C1 | 1.41% | inactive | – |

| SMILES | activation [1] | Potency [2] | activation [2] |
| --- | --- | --- | --- |
| O=C(CCCn1c(=O)oc2ccccc21)Nc1cccnc1 | -4.73% | inactive | – |
| CO/N=C\[C@@H](C)[C@H](OCc1ccccc1)C(C)C | -0.643% | – | 16.8% [at 11.4 µM] (inactive) |
| CCc1cc(=O)oc2cc(C)cc(OC(C)C(=O)O)c12 (stereo not given) | 10.3% | inactive | – |
| Nc1ccccc1N | -14.7% | inactive | – |
| COC(=O)C1(C)C=CCN1C(=O)c1ccccc1 (stereo not given) | 22% | inactive | – |
| C=C(C)COc1ccc(-c2n[nH]c(C)c2-c2ccccc2OC)c(O)c1 | 8.35% | 31.6 µM (active) | – |
| CN1CCCc2cc(C#N)c(=O)[nH]c21 | 7.1% | – | 4.78% [at 11.4 µM] (inactive) |
| CCCNC(=O)OC[C@@H]1O[C@H](c2ccccc2)C=C[C@@H]1Oc1ccc(OC)cc1 | 1.38% | – | 1.94% [at 11.4 µM] (inactive) |
| C=CCOC(=O)C(C(C)=O)C(NC(=O)OC)c1ccccc1 (stereo not given) | 4.24% | – | -0.17% [at 11.4 µM] (inactive) |
| COc1ccc(/C=C/NC(=O)Cc2ccc(OC)c(OC)c2)cc1 | 28.5% and 7.24% | – | 10.9% [at 11.4 µM] (inactive) and -1.69% [at 11.4 µM] (inactive) |
| COC(=O)[C@@H]1CC[C@H](C)[C@@H](c2ccc(C)cc2)N1C(=O)c1ccc(/C=N\O[C@@H](C)c2cn([C@H](CO)Cc3ccccc3)nn2)cc1 | 9.66% and 5.24% | – | 0.181% [at 11.4 µM] (inactive) and 4.03% [at 11.4 µM] (inactive) |
| Cc1cccc(C(=O)O)c1[N+](=O)[O-] | 15% | inactive | – |
| COc1ccc(-c2n[nH]c(C)c2-c2ccc(OC)c(OC)c2)c(O)c1 | 11.3% | 5.01 µM (active) | – |
| CCC[C@@H]1C[C@@]1(CCC)C(NC(=O)c1ccc(-c2ccccc2)cc1)c1cccc(Cl)c1 (stereo not given in full) | -2.94% | inactive | – |
| O=C(OCC(COC(=O)c1ccccc1)(COC(=O)c1ccccc1)COC(=O)c1ccccc1)c1ccccc1 | 20% | inactive | – |
| COc1ccc(O)c(C=Nc2cc(C)on2)c1 | -5.94% | inactive | – |
| COC(=O)[C@@]1(C)C=C[C@@H](Cc2ccccc2)N1C(C)=O | 15.2% | inactive | – |
| CCOc1ccccc1C1NC(=O)NC(C)=C1C(=O)OCc1ccco1 (stereo not given) | 0.325% | inactive | – |
| O=C(Cn1nnc(-c2ccccc2)n1)NCc1ccc2c(c1)OCO2 | 12.1% | inactive | – |
| COc1ccc(/C=C/NC(=O)c2ccc(OC)cc2)cc1 | -3.02% | – | -7.55% [at 11.4 µM] (inactive) |
| CCC(C)n1[nH]c(=O)c2c(C)cc(C)nc21 (stereo not given) | 14.5% | inactive | – |
| CCCS(=O)(=O)N1CCCC(C(=O)NCc2ccco2)C1 (stereo not given) | 10.5% | inactive | – |

| SMILES | activation [1] | Potency [2] | activation [2] |
| --- | --- | --- | --- |
| COC(=O)C(C)Sc1ccc2nnc(-c3cccc(F)c3)n2n1 (stereo not given) | 2.29% | inactive | – |
| COc1ccc(C[C@H](N)C(=O)N[C@@H]2[C@H](O)[C@H](n3cnc4c(N(C)C)ncnc43)O[C@@H]2CO)cc1 | -1.32% | inactive | – |
| CCC(Sc1nncn1C)C(=O)Nc1nnc(-c2ccc(Cl)cc2)s1 (stereo not given) | -6.53% | inactive | – |
| CC(C)(C)c1ccc(NC(=O)NCc2ccco2)cc1 | 3.69% | 3.98 µM (active) | – |
| Cc1ccc2oc(=O)c3cnn(CC(=O)N4CCN(c5ccccn5)CC4)c3c2c1 | 4.94% | inactive | – |
| C/C(CCN1CCCCc2nc(C)c(C)cc21)=N\O[C@@H](C)c1cn([C@@H]2COC[C@@H]2O)nn1 | 6.27% | – | 4.59% [at 11.4 µM] (inactive) |
| COC(=O)c1cn(-c2ccccc2)nc1-c1cccnc1 | 9.42% | inactive | – |
| COc1ccc(OC)c(NC(=O)CSc2nc(N)c(-c3ccccc3)c(=O)[nH]2)c1 | 9.04% | 25.1 µM (active) | – |
| Cc1ccc(C(=O)Nc2nnc(-c3ccncc3)s2)o1 | -13.3% | inactive | – |
| CC(=O)OCC1OC(C#CCCCc2ccccc2)C=CC1OC(C)=O (stereo not given) | -0.905% | – | 0.607% [at 11.4 µM] (inactive) |
| CN1CCc2nc(-c3ccccc3)c(-c3ccccc3)cc2C1 | 0.173% | – | 2% [at 11.4 µM] (inactive) |
| COC(=O)[C@@]1(Cc2ccc(F)cc2)[C@H]2c3cc(C(=O)N4CCCC4)n(C[C@H](O)CO)c3C[C@H]2CN1C(=O)c1ccccc1 | 12.9% | inactive | – |
| CC(C)CO/N=C1/C[C@@H](O)[C@@H](O)[C@@H]2[C@@H]3C(=O)N(C[C@@H]4CCCO4)C(=O)[C@H]3CC[C@@H]12 | 4.27% | – | -4.09% [at 11.4 µM] (inactive) |
| O=C(C1CCN(CC2CCCCC2)CC1)N1CCCC1 | 16.6% | inactive | – |
| O=C(CC1(O)C(=O)N(CN2CCOCC2)c2ccccc21)c1ccccc1 (stereo not given) | 1.28% | inactive | – |
| Cc1cc(NS(=O)(=O)c2ccccc2)no1 | 1.38% | inactive | – |
| C[C@@H](c1ccccc1)N1C(=O)[C@H]2[C@H]3[C@H](O)[C@H](O)C/C(=N/OC[C@@H](O)COCc4ccco4)[C@@H]3CC[C@@H]2C1=O | 5.7% | – | -3.6% [at 11.4 µM] (inactive) |
| CC(C)c1ccc2c([Si](C)(C)C)c3c(nc2c1)-c1cccc(=O)n1C3 | 2.88% | inactive | – |
| COC(=O)C(C(=O)OC)[C@@H]1CCCC(=O)C1 | 4.23% | – | -9.31% [at 11.4 µM] (inactive) |
| Oc1ccc(Cl)cc1/C=N/c1nc2ccccc2[nH]1 | 6.32% | – | 0.206% [at 11.4 µM] (inactive) |
| CC(C)(C)c1ccc(OC2C=CC(C#Cc3ccccc3)OC2CO)cc1 (stereo not given) | 12.6% | – | 1.96% [at 11.4 µM] (inactive) |
| O=C(O)c1nccnc1C(=O)Nc1ccc(Br)cn1 | 3.73% | inactive | – |

| SMILES | activation [1] | Potency [2] | activation [2] |
| --- | --- | --- | --- |
| O=C(CN(Cc1ccccc1)C(=O)c1ccc2c(c1)OCCO2)NCc1ccc2c(c1)OCO2 | 12.9% | 7.94 µM (active) | – |
| CCNC(=S)NCC | -3.45% | inactive | – |
| c1ccc(Nc2n[nH]nc2-c2ccccc2)cc1 | -0.853% | inactive | – |
| CCCCCCN(C(=O)CCCCCN1C(=O)NC(c2ccc(C(F)(F)F)cc2)C(C(=O)OCc2ccccc2)=C1C)C(C(=O)NCCCC)c1ccc(OCC(=O)OC)c(C(=O)OC)c1 (stereo not given) | 18.9% | inactive | – |
| O=C(COc1ccccc1)NCc1ccc2c(c1)OCO2 | 27.1% | inactive | – |
| COc1cc(Cl)c(S(=O)(=O)n2cnc(C)c2)cc1Cl | 12.1% | – | 13.5% [at 11.4 µM] (inactive) |
| CCOC(=O)c1cccc(NC(=O)C2CCCN(S(=O)(=O)c3cnc[nH]3)C2)c1 (stereo not given) | 5.88% | inactive | – |
| Cc1nnc(NC(=O)CCC(=O)N2CCC(C)CC2)s1 | 5.36% | inactive | – |
| CCOC(=O)c1cnc(-n2nc(C)cc2C)nc1Nc1cccc(C(C)=O)c1 | 16.9% | inactive | – |
| Cc1ccc(C(=O)N2CCN(C3CCCCC3)CC2)s1 | -11.9% | inactive | – |
| CCN(CC)CCCCn1c(-c2ccccc2)nc2c(N3CCOCC3)nc(C)nc21 | 25% | inactive | – |
| c1nc(COc2nsnc2N2CCOCC2)cs1 | -7.01% | inactive | – |
| Cc1ccc(NC(=O)N2CCC(C(=O)NCc3ccc(F)cc3)CC2)cc1 | -2.62% | inactive | – |
| CO[C@@H]1COC(=O)C/C=C\[C@H](C)[C@@H](NS(=O)(=O)c2ccc(C)cc2)COC(=O)C/C=C\[C@@H]1C | 2.07% and 4.9% | – | -0.576% [at 11.4 µM] (inactive) and -0.527% [at 11.4 µM] (inactive) |
| O=C1[C@H]2[C@H]3[C@H](O)[C@H](O)C/C(=N/OCc4ccccc4)[C@H]3CC[C@@H]2C(=O)N1Cc1ccccc1 | -2.25% | – | -22.5% [at 11.4 µM] (inactive) |
| c1ccc(COc2nsnc2N2CCOCC2)cc1 | 27.1% | 31.6 µM (active) | – |
| CCCC[C@@H]1C[C@H]1C(NC(=O)c1ccc(-c2ccccc2)cc1)c1ccc(-c2ccccc2)cc1 (stereo not given in full) | 1.42% | inactive | – |
| COC(=O)c1ccc(/C=N\n2c(C)nnc2C)cc1 | 10.1% | inactive | – |
| O=C1C[C@@H](O)[C@@H](O)[C@H]2[C@@H]3C(=O)N(Cc4ccc5c(c4)OCO5)C(=O)[C@@H]3CC[C@H]12 | 0.478% and -2.17% | – | 1.51% [at 11.4 µM] (inactive) and -4.05% [at 11.4 µM] (inactive) |
